# According to PubChem BioAssay (NCATS):
# Records with an inconclusive call do not appear. Where a call stands in place of a potency, no number is given. Unmarked numbers belong to inactive results. Active and inactive are the calls of the source. Calls come from the whole dose curve; as a rule, active = well fitted curve in the direction sought with a large enough effect; inconclusive = small, poorly fitted or top-dose-only effect, or another doubt; inactive = no such curve, though single readings can be large; an effect the other way counts as inactive or inconclusive.
# What was measured:
# MKL-2 = experiment: qHTS assay to identify novel small-molecules to repurpose for Merkel cell carcinoma treatment (AID 1296009); settings: MCC and control cell lines, CellTiter-Glo viability, 72 h; series mostly up to 46 µM; note: nearly all actives have a fitted effect of over 60% in size
# Outline: (§1)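 Luminescence from CellTiter-Glo, read 10 min after addition at room temperature, reported viability following a 72 hr, 37 degree celsius treatment with NPC or MIPE compounds in titration; values normalized to plate controls.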
# UISO = experiment: as above; settings: MCC and control cell lines, CellTiter-Glo viability, 72 h; series mostly up to 46 µM
# Outline: as §1
# WaGa = experiment: as above; settings: MCC and control cell lines, CellTiter-Glo viability, 72 h; series mostly up to 46 µM
# Outline: as §1
# C33A = experiment: Primary qHTS to identify gynecologic anti-cancer compounds using libraries of approved drugs and bioactive compounds (AID 1345084); settings: Gynecologic cancer cell panel viability, ATPlite luminescence, 48 h; series mostly up to 57.5 µM; note: nearly all actives have a fitted effect of over 55% in size; note: potency is the fitted concentration of half-maximal effect
# Outline: (§2)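 Five-point cytotoxicity, 48 h drug exposure at 37 C, 5% CO2, on cells seeded 16 h beforehand. ATP content read by ATPlite luminescence.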
# CAOV3 = experiment: as above; settings: Gynecologic cancer cell panel viability, ATPlite luminescence, 48 h; series mostly up to 57.5 µM
# Outline: as §2
# CASKI = experiment: as above; settings: Gynecologic cancer cell panel viability, ATPlite luminescence, 48 h; series mostly up to 57.5 µM
# Outline: as §2
# Es-2 = experiment: as above; settings: Gynecologic cancer cell panel viability, ATPlite luminescence, 48 h; series mostly up to 57.5 µM
# Outline: as §2
# HeLa = experiment: as above; settings: Gynecologic cancer cell panel viability, ATPlite luminescence, 48 h; series mostly up to 57.5 µM
# Outline: as §2
# Hek293T = experiment: as above; settings: Gynecologic cancer cell panel viability, ATPlite luminescence, 48 h, control line for the selectivity index; series mostly up to 57.5 µM
# Outline: as §2
# NIH3T3 = experiment: qHTS assay to identify novel small-molecules to repurpose for Merkel cell carcinoma treatment (AID 1296009); settings: MCC and control cell lines, CellTiter-Glo viability, 72 h; at 44.8 µM (top of the series) unless noted; note: nearly all actives have a fitted effect of over 60% in size
# Outline: as §1
structure (smiles),measurement,setting,value
CCC(C(=O)O)c1ccc(N2Cc3ccccc3C2=O)cc1 (stereo not given),Potency,MKL-2,inactive
same,Potency,UISO,inactive
same,Potency,WaGa,inactive
same,Potency,C33A,inactive
same,Potency,CAOV3,inactive
same,Potency,CASKI,inactive
same,Potency,Es-2,inactive
same,Potency,HeLa,inactive
same,Potency,Hek293T,inactive
C[C@@H]1O[C@@H](O[C@H]2[C@H](OC(=O)[C@]34CCC(C)(C)C[C@H]3C3=CCC5[C@@]6(C)C[C@H](O)[C@H](O[C@@H]7O[C@H](CO)[C@@H](O)[C@H](O)[C@H]7O)[C@@](C)(CO)C6[C@H](O)C[C@@]5(C)[C@]3(C)C[C@H]4O)OC[C@H](O)[C@@H]2O)[C@H](O)[C@H](O)[C@H]1O[C@@H]1OC[C@@H](O)[C@H](O[C@H]2OC[C@](O)(CO)[C@H]2O)[C@H]1O (stereo not given in full),outcome,NIH3T3,inactive [at 9.27 µM]
same,"activity change, negative = cytotoxicity",C33A,6.39% [at 6.55 µM]
same,"activity change, negative = cytotoxicity",CAOV3,27.3% [at 6.55 µM]
same,"activity change, negative = cytotoxicity",CASKI,-4.03% [at 6.55 µM]
same,"activity change, negative = cytotoxicity",Es-2,1.52% [at 6.55 µM]
same,"activity change, negative = cytotoxicity",HeLa,19.6% [at 6.55 µM]
same,"activity change, negative = cytotoxicity",Hek293T,-3.35% [at 6.55 µM]
CC(=O)OC1C(O)CC2(C)C(CCC(C)C23Cc2c(O)cc(CO)c(C=O)c2O3)C1(C)C (stereo not given),outcome,NIH3T3,inactive [at 17.4 µM]
same,Potency,C33A,inactive
same,Potency,CAOV3,inactive
same,Potency,CASKI,inactive
same,Potency,Es-2,inactive
same,Potency,HeLa,inactive
same,Potency,Hek293T,inactive
COc1cc(Nc2nc3ccccc3nc2NS(=O)(=O)c2ccc(NC(=O)c3ccc(OC)c(C)c3)cc2)cc(OC)c1,outcome,NIH3T3,inactive
same,Potency,C33A,inactive
same,Potency,CAOV3,inactive
same,Potency,CASKI,inactive
same,Potency,Es-2,inactive
same,Potency,HeLa,inactive
same,Potency,Hek293T,inactive
NC1(C(=O)NC(CCO)c2ccc(Cl)cc2)CCN(c2ncnc3[nH]ccc23)CC1 (stereo not given),outcome,NIH3T3,inactive
same,Potency,C33A,2240 nM (active)
same,Potency,CAOV3,inactive
same,Potency,CASKI,inactive
same,Potency,Es-2,inactive
same,Potency,HeLa,inactive
CC(C)c1ccc(CO)cc1O[C@@H]1O[C@H](CO)[C@@H](O)[C@H](O)[C@H]1O,outcome,NIH3T3,inactive
same,Potency,C33A,inactive
same,Potency,CAOV3,inactive
same,Potency,CASKI,inactive
same,Potency,Es-2,inactive
same,Potency,HeLa,inactive
same,Potency,Hek293T,inactive
COC1=CC(=O)CC(C)C12Oc1cc(OC)cc(O)c1C2=O (stereo not given),outcome,NIH3T3,inactive
same,Potency,C33A,inactive
same,Potency,CAOV3,inactive
same,Potency,CASKI,inactive
same,Potency,Es-2,inactive
same,Potency,HeLa,inactive
same,Potency,Hek293T,inactive
CC1CCC2(OC1)OC1CC3C4CCC5C[C@@H](O[C@@H]6O[C@H](CO[C@@H]7OC[C@@H](O)[C@H](O)[C@H]7O)[C@H](O)[C@H](O)[C@H]6O)CC[C@]5(C)C4CC[C@]3(C)C1C2C (stereo not given in full),outcome,NIH3T3,inactive [at 17.4 µM]
same,Potency,C33A,inactive
same,Potency,CAOV3,inactive
same,Potency,CASKI,inactive
same,Potency,Es-2,inactive
same,Potency,HeLa,inactive
same,Potency,Hek293T,inactive
COc1cc2c3c(cc4ccccc4c3c1O)NC2=O,outcome,NIH3T3,inactive
same,Potency,C33A,inactive
same,Potency,CAOV3,inactive
same,Potency,CASKI,inactive
same,Potency,Es-2,inactive
same,Potency,HeLa,inactive
same,Potency,Hek293T,inactive
Cc1c2cc(c(C(=O)O)c1C)OC1OC(C(O)C(O)C1O)C(O)C(O)C1OC(O2)C(O)C(O)C1O (stereo not given),outcome,NIH3T3,inactive [at 17.4 µM]
same,Potency,C33A,inactive
same,Potency,CAOV3,inactive
same,Potency,CASKI,inactive
same,Potency,Es-2,inactive
same,Potency,HeLa,inactive
same,Potency,Hek293T,inactive
CC1(C)CC[C@]2(C(=O)O)CC[C@]3(C)C(=CCC4[C@@]5(C)CC[C@H](O[C@@H]6O[C@H](CO)[C@@H](O)[C@H](O)[C@H]6O[C@@H]6O[C@H](CO)[C@@H](O)[C@H](O)[C@H]6O)[C@@](C)(CO)C5CC[C@]43C)[C@@H]2C1 (stereo not given in full),outcome,NIH3T3,inactive [at 17.4 µM]
same,Potency,C33A,inactive
same,Potency,CAOV3,inactive
same,Potency,CASKI,inactive
same,Potency,Es-2,inactive
same,Potency,HeLa,inactive
same,Potency,Hek293T,inactive
C=CC(C)(O)C(O)CC1C(C)(O)C(O)C(O)C2C(C)(C)CCCC21C (stereo not given),outcome,NIH3T3,inactive
same,Potency,C33A,inactive
same,Potency,CAOV3,inactive
same,Potency,CASKI,inactive
same,Potency,Es-2,inactive
same,Potency,HeLa,inactive
same,Potency,Hek293T,inactive
CCNCc1nc2c(N)nc3ccccc3c2n1CC(C)(C)O,outcome,NIH3T3,inactive
same,Potency,C33A,inactive
same,Potency,CAOV3,inactive
same,Potency,CASKI,inactive
same,Potency,Es-2,inactive
same,Potency,HeLa,inactive
same,Potency,Hek293T,inactive
COC(=O)C1=CO[C@@H](O[C@@H]2O[C@H](CO)[C@@H](O)[C@H](O)[C@H]2O)[C@@H]2C(COC(C)=O)=C[C@H](O)[C@H]12,outcome,NIH3T3,inactive [at 17.4 µM]
same,Potency,C33A,inactive
same,Potency,CAOV3,inactive
same,Potency,CASKI,inactive
same,Potency,Es-2,inactive
same,Potency,HeLa,inactive
same,Potency,Hek293T,inactive
COc1cc(O)c2c(c1)C1=C[C@H](O)[C@@H](O)C[C@]1(C)OC2=O,outcome,NIH3T3,inactive
same,Potency,C33A,inactive
same,Potency,CAOV3,inactive
same,Potency,CASKI,inactive
same,Potency,Es-2,inactive
same,Potency,HeLa,inactive
same,Potency,Hek293T,inactive
COC(=O)c1cc(OC)cc(OC)c1C(=O)c1c(OC)cc2c(c1O)C1CCCC(C)(O2)O1 (stereo not given),outcome,NIH3T3,inactive [at 17.4 µM]
same,Potency,C33A,inactive
same,Potency,CAOV3,inactive
same,Potency,CASKI,inactive
same,Potency,Es-2,inactive
same,Potency,HeLa,inactive
same,Potency,Hek293T,inactive
COc1ccc(CCO[C@@H]2CCCC[C@H]2N2CC[C@@H](O)C2)cc1OC,outcome,NIH3T3,inactive
same,Potency,C33A,inactive
same,Potency,CAOV3,inactive
same,Potency,CASKI,inactive
same,Potency,Es-2,inactive
same,Potency,HeLa,inactive
same,Potency,Hek293T,inactive
